What all share (assay): NCI-60 one-dose screen, 48 h (100 = growth as untreated, 0 = no growth, -100 = all killed)
One experiment deals with SK-MEL-2 melanoma. The note with it: 10 µM unless noted.
Another experiment has as its system EKVX NSCLC. The note with it: 10 µM unless noted.
For a further experiment, the system named is SN12C renal. The note with it: 10 µM unless noted.
Another experiment deals with UO-31 renal. The note with it: 10 µM unless noted.
The subject of the next experiment is TK-10 renal. The note with it: 10 µM unless noted.
The test system of another experiment is ACHN renal. The note with it: 10 µM unless noted.
The test system of another experiment is CAKI-1 renal. The note with it: 10 µM unless noted.
Another experiment has as its system A498 renal. The note with it: 10 µM.
Another experiment relates to HL-60(TB) leukemia. The note with it: 10 µM unless noted.
For a further experiment, the system named is CCRF-CEM leukemia. The note with it: 10 µM unless noted.
In another experiment the test system is MOLT-4 leukemia. The note with it: 10 µM unless noted.
The next experiment relates to RPMI-8226 leukemia. The note with it: 10 µM unless noted.
The subject of another experiment is OVCAR-8 ovarian. The note with it: 10 µM unless noted.
In another experiment the test system is OVCAR-5 ovarian. The note with it: 10 µM unless noted.
Another experiment has as its system OVCAR-4 ovarian. The note with it: 10 µM unless noted.
The next experiment deals with SK-OV-3 ovarian. The note with it: 10 µM unless noted.
The subject of another experiment is IGROV1 ovarian. The note with it: 10 µM unless noted.
In a further experiment the test system is OVCAR-3 ovarian. The note with it: 10 µM unless noted.
Another experiment deals with HS 578T breast. The note with it: 10 µM unless noted.
In another experiment the test system is SR leukemia. The note with it: 10 µM unless noted.

This is part of a sample that, as a whole, favours compounds with a hit. Of some 83,000 tested, about 20% had one in any assay.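 Treatment: one concentration, 48 hours, 96-well format. Scoring: percent growth, with anything below 10 considered active.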 A number with no mark means an inactive call. Active and inactive are the calls of the source.

As for `CC1=C(CN)C2=C(C)C3(CC3)[C@@](C)(O)C(=O)C2=C1`, the growth in the experiment with SK-MEL-2 melanoma was 98.5%; in the experiment with EKVX NSCLC it was 102%; with SN12C renal, 90.2%; in the experiment on UO-31 renal, 90.3%; with TK-10 renal, 102%; with ACHN renal it was 97.3%. Moreover, the growth with CAKI-1 renal was 94.7%; with A498 renal, 68.6%; in the experiment with HL-60(TB) leukemia, 88.2%; in the experiment on CCRF-CEM leukemia, 110%; with MOLT-4 leukemia, 96.7%; with RPMI-8226 leukemia, 114%. Also, the growth with OVCAR-8 ovarian was 84.2%; in the experiment with OVCAR-5 ovarian, 97.9%; with OVCAR-4 ovarian, 93.2%; in the experiment with SK-OV-3 ovarian it was 102%; in the experiment with IGROV1 ovarian it was 94.8%; in the experiment on OVCAR-3 ovarian, 101%. Also, the growth with HS 578T breast was 86%.

Regarding `CCCCCCCOC(C(=O)OCCN(CC)CC)(c1ccccc1)c1ccccc1`, the growth is 103% in the experiment on SK-MEL-2 melanoma; 76.1% in the experiment with EKVX NSCLC; 93.6% with SN12C renal; 69% in the experiment with UO-31 renal; 77.8% with TK-10 renal; 92.3% with ACHN renal. Besides, the growth is 65.4% with CAKI-1 renal; 82.4% in the experiment with A498 renal; 79.1% in the experiment on HL-60(TB) leukemia; 82.5% in the experiment with CCRF-CEM leukemia; 70.3% with MOLT-4 leukemia; 72.4% in the experiment with RPMI-8226 leukemia. Besides, the growth in the experiment on OVCAR-8 ovarian was 104%; with OVCAR-5 ovarian it was 91.3%; in the experiment with OVCAR-4 ovarian, 81.6%; in the experiment on SK-OV-3 ovarian it was 104%; in the experiment on IGROV1 ovarian, 68.7%; with OVCAR-3 ovarian, 94.1%. Besides, the growth with HS 578T breast is 94.5%.

In the case of `CC[C@H](C)[C@H](NC(=O)[C@H]1CCCCN1C)C(=O)N(C)[C@H](C[C@@H](OC(C)=O)c1nc(C(=O)N[C@@H](Cc2ccccc2)C[C@H](C)C(=O)OC)cs1)C(C)C`, the growth is 42.8% in the experiment with SK-MEL-2 melanoma; 36.7% in the experiment with EKVX NSCLC; 37.2% in the experiment on SN12C renal; 40.3% in the experiment on UO-31 renal; 18.1% in the experiment on TK-10 renal; 13.6% in the experiment with ACHN renal. Further, the growth in the experiment with CAKI-1 renal was 32.2%; in the experiment with A498 renal it was 7.53% (active); in the experiment with HL-60(TB) leukemia it was -38.6% (active); in the experiment with CCRF-CEM leukemia, 4.02% (active); in the experiment with MOLT-4 leukemia it was 4.63% (active); with SR leukemia, -7.13% (active). Also, the growth is 16.4% with OVCAR-8 ovarian; 58.1% with OVCAR-5 ovarian; 51.5% in the experiment on OVCAR-4 ovarian; 41% in the experiment with SK-OV-3 ovarian; 25.9% in the experiment with IGROV1 ovarian; -0.916% (active) in the experiment on OVCAR-3 ovarian. For the same compound, the growth in the experiment with HS 578T breast was 33.8%.

As for `COc1ccc(C2=CC(c3ccc(OC)c(OC)c3)c3c(c4ccccc4oc3=O)O2)cc1OC` (stereo not given), the growth is 8.03% (active) in the experiment with SK-MEL-2 melanoma; 30.4% with EKVX NSCLC; 58.7% with SN12C renal; 21.8% in the experiment on UO-31 renal; 42% in the experiment with TK-10 renal; 52.7% with ACHN renal. Moreover, the growth in the experiment on CAKI-1 renal was 7.77% (active); in the experiment on A498 renal, -3.43% (active); in the experiment with HL-60(TB) leukemia, -59.9% (active); with CCRF-CEM leukemia it was -6.1% (active); in the experiment with MOLT-4 leukemia it was 11.9%; with RPMI-8226 leukemia it was -48.5% (active). The growth is 36.2% with OVCAR-8 ovarian; 60.2% in the experiment with OVCAR-5 ovarian; 42.8% with OVCAR-4 ovarian; 25.6% in the experiment on SK-OV-3 ovarian; -16.3% (active) in the experiment with OVCAR-3 ovarian; -5.68% (active) in the experiment with HS 578T breast.

Regarding `COc1ccc(/C=C\c2cc(OC)c(OC)c(OC)c2)cc1NC(=O)/C=C/c1ccc(OC)c(OC)c1`, the growth in the experiment with SK-MEL-2 melanoma is 66.9%; with EKVX NSCLC, 55.1%; in the experiment on SN12C renal, 43.5%; with UO-31 renal it was 41.6%; in the experiment on TK-10 renal, 91%; with ACHN renal, 42%. Besides, the growth in the experiment on CAKI-1 renal is 42.3%; in the experiment on A498 renal, -1.67% (active); in the experiment on HL-60(TB) leukemia, -24.9% (active); in the experiment on CCRF-CEM leukemia, 12.1%; in the experiment on MOLT-4 leukemia, 17.3%; with RPMI-8226 leukemia, 53.6%. Besides, the growth in the experiment with OVCAR-8 ovarian is 44.4%; in the experiment on OVCAR-5 ovarian it was 55.4%; in the experiment with OVCAR-4 ovarian, 58.7%; with SK-OV-3 ovarian, -19.5% (active); with IGROV1 ovarian, 55.1%; in the experiment with OVCAR-3 ovarian, 1.59% (active). Further, in the experiment on HS 578T breast, the growth is 31.3%.

Regarding `CCOC(=O)c1c(C)n(Cc2ccccc2)c2cc(CN(C)C)c(O)cc12`, the growth with SK-MEL-2 melanoma is 92.1%; with EKVX NSCLC it was 64.1%; in the experiment on SN12C renal, 57.8%; in the experiment with UO-31 renal it was 43.8%; in the experiment on TK-10 renal, 68.8%; in the experiment with ACHN renal it was 81.5%. For the same compound, the growth with CAKI-1 renal was 61.6%; in the experiment on A498 renal, 43.2%; in the experiment with HL-60(TB) leukemia it was 62%; in the experiment on CCRF-CEM leukemia, 41.2%; in the experiment on MOLT-4 leukemia, 52.7%; with SR leukemia, 17.8%. The growth in the experiment on OVCAR-5 ovarian was 69.3%; in the experiment with OVCAR-4 ovarian, 68.1%; in the experiment on SK-OV-3 ovarian it was 70.4%; in the experiment on OVCAR-3 ovarian, 79.4%; in the experiment on HS 578T breast it was 61.1%.

On to `C[Se]C(=O)c1ccccc1OC(C)=O`, for which the growth was 75.4% in the experiment on SK-MEL-2 melanoma; 33.2% with EKVX NSCLC; 69% in the experiment with SN12C renal; 33% in the experiment with UO-31 renal; 27.5% with TK-10 renal; 85.9% with ACHN renal. Moreover, the growth is 64.4% in the experiment on CAKI-1 renal; 66.5% in the experiment on A498 renal; 32.8% with HL-60(TB) leukemia; 63.3% in the experiment on CCRF-CEM leukemia; 54.8% in the experiment with MOLT-4 leukemia; 88.6% with RPMI-8226 leukemia. For the same compound, the growth was 35.1% with OVCAR-8 ovarian; 54.3% with OVCAR-5 ovarian; 85.3% in the experiment with OVCAR-4 ovarian; 118% in the experiment with SK-OV-3 ovarian; 46.1% with IGROV1 ovarian; 55.3% in the experiment on OVCAR-3 ovarian. For the same compound, in the experiment on HS 578T breast, the growth was 35.3%.

These data come from PubChem BioAssay (NCI).
